From ChEMBL document CHEMBL3988442, “University of Dundee, Small-Polar-MMV Screening Library” (2021) come the findings set out here.

Structures are written as SMILES. Out of some 48,000 compounds screened, about 13,000 (27%) showed an effect of 50% or more. The list shows a part of the results.

For the test, the system named is Wolbachia pipientis. Nature of the test: Anti-Wolbachia Cell-Based Screen. It counts as functional. Set-up: scale not given: in the data most compounds retested in dose-response had high values. To be noted: 5 µM.
For `COC(C)(C)Cn1ccnc1-c1cccc(C(C)N(C)C)c1` (stereo not drawn), the “Percent Effect” value is recorded as 3.994%. The value for `Cn1cc(Cl)cc1C(=O)N1CCC2(CCCN(CC3CC3)C2=O)C1` (stereo not drawn) was -20.81%; that for `Cc1csc(CNc2nc3c(s2)c(C)nn3C)n1` was -2.391%.

For the compound `CC(C)c1cnc(CN2C(=O)CC3(CCSC3)C2=O)o1` (stereo not drawn), the “Percent Effect” value was 17.31%. Consider `O=C(O)C(F)(F)F.O=C(O)C(F)(F)F.O=C(c1c[nH]cn1)N1CCCn2c(CN3CCCCC3)nnc2C1`, for which the “Percent Effect” value was 0.5876%. In the case of `c1ccc(-c2cnc(CNCC3CCCN3c3cccnn3)o2)cc1` (stereo not drawn), the “Percent Effect” value is -6.959%. The value for `CC(=O)N1CCC2(CC1)CN(C)C(=O)C[C@H]2C(F)(F)F.Cl` was -12.08%; that for `CC(C)CN1CCC(NC(=O)N(C)Cc2csc3ccccc23)CC1` was 14.6%.

On to `Cn1nnc2c1C(COCC1CC1)CN(C(=O)Cc1ccsc1)C2` (stereo not drawn), for which the “Percent Effect” value is 2.514%. Regarding `N#Cc1ccc(CN2CCCC(Cn3cncn3)C2)c(F)c1` (stereo not drawn), the “Percent Effect” value was 10.83%. The same measure for `Cc1nccn1-c1ccc(=O)n(CCNC(=O)Cc2ccccc2)n1`: 251.7%. As for `Cc1cc(C(F)(F)F)cc(N2CCC3(CCC(=O)N(CCO)C3)CC2)n1`, the “Percent Effect” value was 8.685%. `CN(Cc1nc(CC2CC2)no1)CC1Cc2ccccc2O1` (stereo not drawn): the “Percent Effect” value was determined as 1.11%.

Regarding `c1ccc(COc2ccccc2NC2CCOCC2)nc1`, the “Percent Effect” value is recorded as -16.72%.

Take `COC(=O)c1cc2c(OC)c(OC)c(OC)cc2[nH]1`: the “Percent Effect” value is 120.2%.

`CCOC(=O)c1nc(CN2CCN(C(C)C(=O)NC3CC3)CC2)cs1` (stereo not drawn): the “Percent Effect” value is on record as -13.36%.

`CC(C)NC(=O)C1CN(Cc2ccsc2)Cc2ccnn2C1.O=C(O)C(F)(F)F.O=C(O)C(F)(F)F` (stereo not drawn): the “Percent Effect” value is 1.409%. As for `CS(=O)(=O)N1CCc2c(nnn2CC2CC2)C1COCC1CC1` (stereo not drawn), the “Percent Effect” value is listed as 9.145%. Turning to `Cc1nc(CN(C)C2CCN(CC3CCCC3)C2)no1` (stereo not drawn), the “Percent Effect” value is 93.14%.

In the case of `O=C(Nc1ccccc1)c1cccc(S(=O)(=O)NC[C@@H]2C[C@H](F)CN2)c1`, the “Percent Effect” value worked out at 3.3%. The value for `CCC(C)(CC(=O)OC)NCc1noc(C)n1` (stereo not drawn) was -21.8%.

In the case of `Cn1ncc2c(=O)[nH]c(CN3CCCC3CC(C)(C)C)nc21` (stereo not drawn), the “Percent Effect” value is reported as 114.1%. As to `O=C(CCCc1ccccn1)NCC(O)c1ccccc1Cl` (stereo not drawn), the “Percent Effect” value turned out to be 8.067%. In the case of `CC(C)(C)NC(=O)c1ccccc1NC(=O)c1ccncc1`, the “Percent Effect” value is 2.582%. Take `CC(C)[C@@H]1CN(C(=O)NCc2ccco2)C[C@H]1N(C)C`: the “Percent Effect” value was -15.37%. As to `Cc1nc(CN2CCCC(NCc3csc(C(C)(C)C)n3)C2)no1` (stereo not drawn), the “Percent Effect” value was 82.03%. On to `Cc1ccccc1C(=O)N1CCO[C@H]2[C@H](OCCN(C)C)CC[C@@H]21.O=C(O)C(F)(F)F`, for which the “Percent Effect” value is 99.34%. On to `O=C(CN1CCCNC1=O)Nc1ccccc1C(=O)C1CCCC1`, for which the “Percent Effect” value was found to be 8.695%.

As for `COCCN1C(=O)CC[C@@H]2[C@H]1CCN2C(=O)C1CCOCC1`, the “Percent Effect” value is given as 5.34%. Regarding `Cc1nc(C)n(CC2CCCN2Cc2ccc(F)cc2C#N)n1` (stereo not drawn), the “Percent Effect” value worked out at -2.788%. The value for `Cc1cccc(NC(=O)NCCCn2nc3ccccn3c2=O)c1C` was -5.568%; that for `CN(C)C(=O)N1CCN(Cc2nnc(C(C)(C)C)o2)CC1` was 5.287%; that for `CSc1ccc(CNC2CCN(CCc3ccncc3)CC2)cc1` was -23.46%. For the compound `Cc1noc(CN(Cc2ccc3c(c2)OCO3)Cc2ccc(C)o2)n1`, the “Percent Effect” value is given as 1.784%.

With `Cc1ocnc1C(=O)N1CCC(c2nccn2Cc2ccncc2)CC1`, the “Percent Effect” value is 10.72%. Take `CC(C)Nc1cccc(C(=O)NCC(O)c2ccc(F)cc2F)c1` (stereo not drawn): the “Percent Effect” value was 1.201%. The value for `Cc1cncnc1C1CCN(C(=O)CN(C)C)CC1` was 107.4%. In the case of `O=C1CCC(c2ccccc2)(c2ccccc2)CN1CCO`, the “Percent Effect” value is listed as -6.27%. The value for `COc1ccc(Cl)cc1CC(=O)NS(=O)(=O)c1ccc(C(N)=O)cc1` was 102.7%; that for `CC(C)[C@H](NS(C)(=O)=O)C(=O)NCc1cc(-c2ccco2)nn1C` was 131.1%; that for `Cc1cccc(CN2C[C@@H]3CN(C4CCOCC4)C[C@@H]3C2=O)c1.O=C(O)C(F)(F)F` was 2.907%. In the case of `O=S1(=O)CCC(S(=O)(=O)c2cccc(S(=O)(=O)N3CCCC3)c2)C1` (stereo not drawn), the “Percent Effect” value came to 102.5%.

Regarding `O=C(CSc1ccc2c(c1)OCCO2)NS(=O)(=O)c1cccnc1`, the “Percent Effect” value is listed as 7.646%.

Regarding `Fc1cccc(Cl)c1CN1CCC(c2n[nH]c3ncccc23)CC1`, the “Percent Effect” value came to 100.4%.

As for `CCNC(=O)NC1CN(CC(=O)NCc2ccccc2C)C[C@@H]1OC` (stereo partly drawn), the “Percent Effect” value is -0.1158%. `CN1CC[C@@H]2[C@@H]1CCN2Cc1ccc2c(c1)OCO2`: the “Percent Effect” value is recorded as -14.63%.

Consider `O=C(Nc1ccc2ncccc2c1)C1CC(=O)N(Cc2ccccn2)C1` (stereo not drawn), for which the “Percent Effect” value is recorded as -4.026%. The value for `CCc1cnc(N2C[C@H]3C[C@H](C(=O)N4CCOCC4)[C@@H](C2)O3)nc1.O=C(O)C(F)(F)F` was 104.4%; that for `COc1ccccc1OCC(=O)NCc1ncc(C)c(OC)c1C` was 12.71%. With `Cc1ccc(C(=O)N2CCN(C)C3(CCC(=O)N(C)CC3)C2)c(F)c1` (stereo not drawn), the “Percent Effect” value is recorded as 104.4%.

`Cl.c1cnc2c(c1)cc([C@H]1CCCO1)n2CCN1CCCCC1`: the “Percent Effect” value is recorded as -14.33%. For `O=C1NC2(Cc3ccccc31)CN(CC1CCOCC1)C2`, the “Percent Effect” value was found to be 125.6%. For the compound `O=C(Cc1cccc(F)c1)NCCNCc1ccco1`, the “Percent Effect” value stood at -5.047%.

As to `COc1ccc(NC(=O)N2CCC3(CC2)NC(=O)CC3C(=O)O)cc1Cl` (stereo not drawn), the “Percent Effect” value was -5.291%.

For `Cc1cc(C)c(CNC(=O)N2CCCC2C(N)=O)c(=O)[nH]1` (stereo not drawn), the “Percent Effect” value was found to be 4.239%. Turning to `CC(C)c1nc(CN(C)C(=O)CCS(=O)(=O)c2ccccc2)no1`, the “Percent Effect” value is listed as -0.5439%.

For the compound `Cc1c[nH]c(C2COCCN2C(=O)CCc2c(C)n[nH]c2C)n1` (stereo not drawn), the “Percent Effect” value stood at 111%. In the case of `CN(C)c1cc(CNC(=O)Nc2nccs2)ccn1`, the “Percent Effect” value was 125%. For `CC(C)S(=O)(=O)N(C)C(=O)CCc1ccsc1`, the “Percent Effect” value is listed as -69.32%. As to `CN(C)CCN1CCC(CNCc2c[nH]nc2C(C)(C)C)CC1`, the “Percent Effect” value is given as 106%. Regarding `COc1ccc(F)cc1S(=O)(=O)N1CCC(Oc2ccc(Cl)cn2)CC1`, the “Percent Effect” value was -6.405%. For `CN(C)S(=O)(=O)c1ccc(-c2nc(C#N)c(NC3CCCCC3)o2)o1`, the “Percent Effect” value came out at 126.8%. Regarding `COC(=O)[C@@H]1Cc2ncn(C)c2CN1S(=O)(=O)c1ccc(Cl)cc1`, the “Percent Effect” value is listed as -5.674%.

On to `CCC(CNC(=O)c1cncc(Br)c1)N1CCc2ccccc2C1` (stereo not drawn), for which the “Percent Effect” value was 4.86%. Take `CC(C)CNC(=O)c1ccc2c(=O)n(-c3ccccc3)cnc2c1`: the “Percent Effect” value was 11.47%. For the compound `Cc1nc(CCNC(Cc2ccncc2)C(F)(F)F)cs1` (stereo not drawn), the “Percent Effect” value is recorded as -2.78%. As for `CS(=O)(=O)N1CCC2(CC1)CN(CC1CCOC1)c1ccccc12.O=C(O)C(F)(F)F` (stereo not drawn), the “Percent Effect” value stood at 90.82%. For the compound `CCC(CC)C(=O)NCCC(=O)N1CCN(c2ccccn2)CC1`, the “Percent Effect” value stood at 117%. For `COc1cccc(-c2noc(C3CCN(Cc4ccccc4F)C3)n2)c1.Cl` (stereo not drawn), the “Percent Effect” value came to 108.2%. For the compound `COCCc1ncc(CN2CCC3(CCCN(CC4CC4)C3)C2)cn1` (stereo not drawn), the “Percent Effect” value was 106.1%. Consider `COC[C@@H]1CC[C@H]2[C@H](CCN2S(=O)(=O)c2ccc(F)cc2)O1`, for which the “Percent Effect” value is 6.066%. As to `Cc1cnc(N2C[C@@H]3CCN(CC4CC4)C(=O)[C@H]3C2)nc1`, the “Percent Effect” value stood at 4.769%. The value for `COc1ccc(N(C)C(=O)c2cccc(S(C)(=O)=O)c2)cn1` was -2.349%. The same measure for `CS(=O)(=O)NCC1CCCN(C(=O)Nc2ccccc2N2CCCC2)C1` (stereo not drawn): 96.01%; for `Cn1ccc2c(cnc3nc(-c4ccncc4)nn32)c1=O`: 109.5%. Turning to `O=C(c1ccsc1)N1CCc2c(CNc3ncccn3)n[nH]c2C1`, the “Percent Effect” value is on record as -3.042%. On to `Cc1nnc(NC(=O)N2CCCCC2CCO)s1` (stereo not drawn), for which the “Percent Effect” value is -9.567%.

As to `Cc1csc(N2CCCN(Cc3noc(C)n3)CC2)n1`, the “Percent Effect” value is recorded as 0.2085%. Take `CCCn1nc2c(cc1=O)CN(Cc1cc(C)on1)CC2`: the “Percent Effect” value is on record as -1.057%. For the compound `CC(C)c1nccn1C1CCCN(C(=O)c2cccc3[nH]ncc23)C1` (stereo not drawn), the “Percent Effect” value is recorded as -3.235%. Consider `CC(C)(O)CN1CCN(C(=O)c2cccnc2O)CC1`, for which the “Percent Effect” value is reported as -5.606%. The value for `O=C(O)C(F)(F)F.c1csc(CN2C[C@@H](n3cccn3)[C@H]3OCCC[C@H]32)c1` was 9.631%; that for `CN(C)CCNc1ccc(-c2nc(-c3ccccc3F)no2)cn1` was -20.15%; that for `CCC1=N[C@@]2(CC[C@@H]3CN(Cc4ccccc4F)C[C@@H]32)C(=O)N1CC.O=C(O)C(F)(F)F` was -10.67%. For the compound `O=C(CCC1CCN(Cc2ccncc2)CC1)Nc1ccccc1Cl`, the “Percent Effect” value stood at -2.559%. For `Cc1cccc(C(=O)N2CCc3c(COCC4CC4)cncc3C2)n1`, the “Percent Effect” value was -8.984%. The value for `CC(C)C1=NOC2(CCN(C(=O)C3CCCC3)CC2)C1` was 98.86%; that for `CC(c1ccc(Cl)cc1)N1CCN(CCCS(C)(=O)=O)CC1` (stereo not drawn) was -1.134%. The same measure for `Cc1ccc(NCc2ncc(C(C)(C)C)o2)c(Cl)c1`: -11.33%.

Consider `Cn1c(Cn2ccnc2)nnc1C1CCN(C(=O)c2ccoc2)CC1`, for which the “Percent Effect” value is 96.26%.

In the case of `O=C(NCc1cnc2n1CCN(CC1CCOCC1)C2)c1ccno1.O=C(O)C(F)(F)F`, the “Percent Effect” value is recorded as -43.24%.

For `Cc1nc(N2CCN(C(=O)c3ccccc3)CC2)cc(-n2ccnc2)n1`, the “Percent Effect” value is -0.4006%. For the compound `Cn1cnnc1S(=O)(=O)C1CCN(S(=O)(=O)c2ccc(F)c(Cl)c2)CC1`, the “Percent Effect” value stood at -4.538%.

In the case of `Cc1cnc(N2CCN3C[C@H](OCc4cccc(C)n4)C[C@H]3C2)nc1.O=C(O)C(F)(F)F.O=C(O)C(F)(F)F.O=C(O)C(F)(F)F`, the “Percent Effect” value is -4.424%. The same measure for `CCn1c(C)nnc1CN(C)C1CCN(Cc2ccon2)C1` (stereo not drawn): 7.959%. Regarding `CCN(CCn1cccn1)Cc1nc(-c2ccc(F)cc2)oc1C`, the “Percent Effect” value is reported as 16.6%. With `Cn1cncc1-c1nnc([C@H]2CCN(Cc3ccc(F)c(F)c3)C2)o1`, the “Percent Effect” value stood at -0.5491%. With `COc1ccc(C(=O)N2C[C@@H](O)[C@H](NCc3ncccc3C)C2)cc1`, the “Percent Effect” value was determined as 82.18%. `Cc1nn(C)cc1-c1ccnc(N(C)Cc2ccoc2)n1`: the “Percent Effect” value was found to be -63.97%.

On to `CN(C)C(=O)CCC(=O)N1CCC2(CC1)COC2`, for which the “Percent Effect” value was -20.99%.

`O=C(c1ccc[nH]1)N1C[C@H]2CC[C@@H]1CN(C1Cc3ccccc3C1)C2`: the “Percent Effect” value is recorded as -8.418%.

For `O=C(c1c[nH]c2ncccc12)N(Cc1ccco1)C1CCCC1`, the “Percent Effect” value is 4.323%. The value for `Cc1nc[nH]c1-c1nccn1CCN1CCCC1=O` was 101.5%.
